Test [1] addresses T1, Mitogen-activated protein kinase 12 (Homo sapiens) (UniProt P53778).
T1 sequence (whole entry): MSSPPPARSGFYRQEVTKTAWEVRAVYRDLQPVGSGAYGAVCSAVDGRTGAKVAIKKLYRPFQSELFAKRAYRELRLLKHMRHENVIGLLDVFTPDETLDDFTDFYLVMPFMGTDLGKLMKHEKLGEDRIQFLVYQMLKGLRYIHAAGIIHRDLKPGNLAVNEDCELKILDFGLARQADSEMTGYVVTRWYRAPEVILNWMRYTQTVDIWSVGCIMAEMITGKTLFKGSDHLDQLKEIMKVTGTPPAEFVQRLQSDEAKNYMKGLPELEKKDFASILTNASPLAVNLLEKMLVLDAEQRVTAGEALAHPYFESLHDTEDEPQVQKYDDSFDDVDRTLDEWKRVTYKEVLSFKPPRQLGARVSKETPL
Particulars: at 1 µM.

In test [2] the target is SRSF protein kinase 1 (Homo sapiens) (UniProt Q96SB4). Particulars: at 0.1 µM.
The target is the same in test [3]. The conditions noted are these: at 1 µM.
Test [4] addresses Phosphatidylinositol 4,5-bisphosphate 3-kinase catalytic subunit alpha isoform (Homo sapiens) (UniProt P42336). Particulars: at 0.1 µM.
For test [5] the target is unchanged. The conditions noted are these: at 1 µM.
Test [6] deals with T2, Phosphatidylinositol 4,5-bisphosphate 3-kinase catalytic subunit delta isoform (Homo sapiens) (UniProt O00329).
T2 sequence (whole entry): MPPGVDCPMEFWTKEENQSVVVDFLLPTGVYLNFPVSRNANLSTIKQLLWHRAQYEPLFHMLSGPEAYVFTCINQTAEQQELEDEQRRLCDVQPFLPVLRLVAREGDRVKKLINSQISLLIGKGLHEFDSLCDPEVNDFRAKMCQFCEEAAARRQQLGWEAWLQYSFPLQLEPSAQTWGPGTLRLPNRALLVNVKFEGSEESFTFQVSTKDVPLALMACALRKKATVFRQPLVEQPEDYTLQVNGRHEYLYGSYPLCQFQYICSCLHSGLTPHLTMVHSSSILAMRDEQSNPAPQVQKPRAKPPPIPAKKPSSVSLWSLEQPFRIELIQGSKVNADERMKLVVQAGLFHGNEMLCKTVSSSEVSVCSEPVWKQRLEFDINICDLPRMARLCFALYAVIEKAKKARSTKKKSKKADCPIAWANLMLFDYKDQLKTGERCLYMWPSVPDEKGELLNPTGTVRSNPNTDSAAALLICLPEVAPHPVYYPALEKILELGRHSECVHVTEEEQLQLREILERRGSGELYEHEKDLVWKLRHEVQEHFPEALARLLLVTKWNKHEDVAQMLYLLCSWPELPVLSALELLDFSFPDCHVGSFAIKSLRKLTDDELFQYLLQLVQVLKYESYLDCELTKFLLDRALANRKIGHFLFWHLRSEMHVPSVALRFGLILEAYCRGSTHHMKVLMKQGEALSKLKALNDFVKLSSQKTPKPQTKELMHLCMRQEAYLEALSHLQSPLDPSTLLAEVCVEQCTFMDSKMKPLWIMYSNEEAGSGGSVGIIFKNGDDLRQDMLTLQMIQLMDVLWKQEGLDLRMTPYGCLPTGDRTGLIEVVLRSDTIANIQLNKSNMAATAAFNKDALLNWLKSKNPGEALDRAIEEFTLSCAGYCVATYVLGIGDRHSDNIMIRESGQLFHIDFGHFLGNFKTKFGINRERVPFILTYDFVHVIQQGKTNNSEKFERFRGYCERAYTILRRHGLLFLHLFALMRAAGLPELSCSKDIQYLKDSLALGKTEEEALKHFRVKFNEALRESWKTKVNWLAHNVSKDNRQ
The conditions noted are these: at 0.1 µM.

Test [7] addresses T2, Phosphatidylinositol 4,5-bisphosphate 3-kinase catalytic subunit delta isoform (Homo sapiens). Particulars: at 1 µM.
For test [8], the target named is Phosphatidylinositol 4-kinase beta (Homo sapiens) (UniProt Q9UBF8). The conditions noted are these: at 0.1 µM.
For test [9] the target is unchanged. The conditions noted are these: at 1 µM.
Test [10] deals with Sphingosine kinase 1 (Homo sapiens) (UniProt Q9NYA1). The conditions noted are these: at 0.1 µM.

As a reminder, the inhibition is the relative decrease from the control value, in per cent.

SRSF protein kinase 1 (Homo sapiens), sequence (Q96SB4 whole entry): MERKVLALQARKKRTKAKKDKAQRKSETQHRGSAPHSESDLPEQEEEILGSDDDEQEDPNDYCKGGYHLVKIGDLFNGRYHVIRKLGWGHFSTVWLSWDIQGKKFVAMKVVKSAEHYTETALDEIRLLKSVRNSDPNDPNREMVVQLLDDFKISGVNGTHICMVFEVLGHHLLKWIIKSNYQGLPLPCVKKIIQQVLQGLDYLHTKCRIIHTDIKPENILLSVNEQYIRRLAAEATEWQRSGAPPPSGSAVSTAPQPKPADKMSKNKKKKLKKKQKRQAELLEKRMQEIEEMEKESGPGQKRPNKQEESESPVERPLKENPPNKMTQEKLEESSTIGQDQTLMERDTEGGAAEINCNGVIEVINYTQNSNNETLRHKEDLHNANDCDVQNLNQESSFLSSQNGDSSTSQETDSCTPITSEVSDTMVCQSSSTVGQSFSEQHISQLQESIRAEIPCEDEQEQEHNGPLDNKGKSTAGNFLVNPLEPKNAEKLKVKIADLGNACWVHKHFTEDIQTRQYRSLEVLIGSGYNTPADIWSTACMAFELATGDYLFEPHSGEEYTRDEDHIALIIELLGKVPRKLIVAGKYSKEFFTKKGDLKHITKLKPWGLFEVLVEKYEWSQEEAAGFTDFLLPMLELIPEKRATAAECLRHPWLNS
Phosphatidylinositol 4-kinase beta (Homo sapiens), sequence (Q9UBF8 2-816 limits assumed): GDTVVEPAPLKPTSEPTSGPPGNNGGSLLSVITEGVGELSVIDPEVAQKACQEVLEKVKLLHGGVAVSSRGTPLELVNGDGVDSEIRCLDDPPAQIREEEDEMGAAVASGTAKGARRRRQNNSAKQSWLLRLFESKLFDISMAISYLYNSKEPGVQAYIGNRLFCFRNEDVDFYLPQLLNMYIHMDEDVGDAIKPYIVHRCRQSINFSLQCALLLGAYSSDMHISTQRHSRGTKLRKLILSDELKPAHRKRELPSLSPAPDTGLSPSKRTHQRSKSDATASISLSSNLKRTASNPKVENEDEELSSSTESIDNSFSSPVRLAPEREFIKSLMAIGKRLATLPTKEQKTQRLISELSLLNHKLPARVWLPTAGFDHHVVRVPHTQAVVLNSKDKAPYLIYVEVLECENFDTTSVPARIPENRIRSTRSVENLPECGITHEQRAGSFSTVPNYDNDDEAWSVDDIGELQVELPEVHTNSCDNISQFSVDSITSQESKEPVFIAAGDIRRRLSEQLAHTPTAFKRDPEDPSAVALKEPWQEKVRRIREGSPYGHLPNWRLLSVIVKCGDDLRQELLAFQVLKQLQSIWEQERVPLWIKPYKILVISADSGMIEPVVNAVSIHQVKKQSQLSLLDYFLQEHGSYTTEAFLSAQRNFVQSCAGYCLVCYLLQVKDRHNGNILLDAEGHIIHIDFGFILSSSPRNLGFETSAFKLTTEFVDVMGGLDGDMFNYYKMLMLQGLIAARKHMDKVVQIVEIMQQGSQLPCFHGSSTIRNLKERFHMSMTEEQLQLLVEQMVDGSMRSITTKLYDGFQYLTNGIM
Sphingosine kinase 1 (Homo sapiens), sequence (Q9NYA1 whole entry): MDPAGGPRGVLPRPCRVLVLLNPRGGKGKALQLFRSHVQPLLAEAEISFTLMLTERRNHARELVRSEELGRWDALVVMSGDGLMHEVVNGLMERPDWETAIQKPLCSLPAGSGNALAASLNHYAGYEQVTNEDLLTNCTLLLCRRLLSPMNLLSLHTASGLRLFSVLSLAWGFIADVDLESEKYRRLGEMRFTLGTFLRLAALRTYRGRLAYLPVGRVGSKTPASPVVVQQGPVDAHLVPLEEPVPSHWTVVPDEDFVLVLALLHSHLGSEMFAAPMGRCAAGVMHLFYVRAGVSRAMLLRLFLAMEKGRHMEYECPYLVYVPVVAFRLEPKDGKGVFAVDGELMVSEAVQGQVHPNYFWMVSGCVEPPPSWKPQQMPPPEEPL
Phosphatidylinositol 4,5-bisphosphate 3-kinase catalytic subunit alpha isoform (Homo sapiens), sequence (P42336 whole entry, canonical isoform): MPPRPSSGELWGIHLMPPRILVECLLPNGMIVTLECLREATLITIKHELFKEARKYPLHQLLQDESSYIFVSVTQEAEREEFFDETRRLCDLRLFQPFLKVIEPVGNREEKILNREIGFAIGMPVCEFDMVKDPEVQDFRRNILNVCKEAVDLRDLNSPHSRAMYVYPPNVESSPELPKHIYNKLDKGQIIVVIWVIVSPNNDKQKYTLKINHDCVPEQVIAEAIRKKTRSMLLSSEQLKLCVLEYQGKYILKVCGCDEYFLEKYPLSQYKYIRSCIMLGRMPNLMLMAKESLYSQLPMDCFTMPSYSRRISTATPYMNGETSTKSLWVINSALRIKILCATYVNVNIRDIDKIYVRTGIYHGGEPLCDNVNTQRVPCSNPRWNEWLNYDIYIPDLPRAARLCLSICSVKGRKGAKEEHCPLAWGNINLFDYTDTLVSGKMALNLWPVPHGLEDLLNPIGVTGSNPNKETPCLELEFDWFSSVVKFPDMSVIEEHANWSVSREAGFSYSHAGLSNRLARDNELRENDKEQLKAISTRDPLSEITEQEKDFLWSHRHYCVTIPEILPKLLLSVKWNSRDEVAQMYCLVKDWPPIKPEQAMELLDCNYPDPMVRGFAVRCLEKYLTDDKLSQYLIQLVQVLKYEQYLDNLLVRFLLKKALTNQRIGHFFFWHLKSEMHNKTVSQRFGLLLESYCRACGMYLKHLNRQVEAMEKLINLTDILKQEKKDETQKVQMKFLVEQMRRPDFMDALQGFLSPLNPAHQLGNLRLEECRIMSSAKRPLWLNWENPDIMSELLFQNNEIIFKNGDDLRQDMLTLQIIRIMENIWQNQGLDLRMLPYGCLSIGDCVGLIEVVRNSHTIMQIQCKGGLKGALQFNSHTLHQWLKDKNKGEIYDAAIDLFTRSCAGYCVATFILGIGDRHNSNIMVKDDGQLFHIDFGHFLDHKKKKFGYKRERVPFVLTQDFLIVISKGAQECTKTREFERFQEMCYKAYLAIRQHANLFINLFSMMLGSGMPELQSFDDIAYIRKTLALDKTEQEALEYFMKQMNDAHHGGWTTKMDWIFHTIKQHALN

Consider `O=C(Nc1n[nH]c2cc(-c3cc(F)ccc3F)ccc12)C1CC1`, for which the inhibition in test [1] is 2.66%; in test [2], -2.08%; in test [3] it was -4.65%; in test [4] it was 1.92%; in test [5], 3.65%; in test [6] it was 2.22%. For the same molecule, the inhibition was 4.33% in [7], -2.33% in test [8], 3.14% in test [9] and 0.01% in [10].
For `Cc1ccc(NC(=O)c2ccoc2)cc1-c1ccc(C(=O)NCC2CC2)cc1`, the inhibition is 1.97% in [1]; -1.34% in [2]; -0.85% in test [3]; 2.81% in [4]; 3.57% in test [5]; 1.77% in test [6]. The inhibition in test [7] is 2.51%; in [8], 1.89%; in [9], -1.62%; in [10] it was 0%.
Take `NC(=O)c1cc(-c2ccc(F)cc2)cc(-c2ccncc2)c1N`: the inhibition in [1] was 3.29%; in [2], -2.19%; in test [3], -2.78%; in test [4] it was 3.84%; in [5], 22.8%; in test [6], 2.48%. The inhibition was 4.83% in [7], -4.18% in test [8], -2.52% in test [9] and -2.79% in test [10].
For `COc1ccc(-c2ccc3c(NC(=O)C4CC4)n[nH]c3n2)cc1`, the inhibition was 0.89% in [1]; -0.87% in [2]; 1.03% in test [3]; 1.49% in test [4]; 0.27% in test [5]; -0.49% in test [6]. Besides, the inhibition in [7] is -0.82%; in [8], -2.64%; in test [9], -0.19%; in [10], 0.68%.
For `O=C1NC(=O)C(c2cccc(Cl)c2)=C1Nc1ccc(Cl)c(C(=O)O)c1`, the inhibition in test [1] is 1.67%; in [2], -2.19%; in test [3] it was -1.47%; in test [4], 3.63%; in test [5], 1.55%; in test [6] it was 1.72%. For the same molecule, the inhibition in test [7] is -0.43%; in test [8], 0.69%; in test [9], -0.07%; in test [10], 0.25%.
For the molecule `CS(=O)(=O)CCNCc1ccc(-c2ccc3ncnc(Nc4ccc(OCc5ccccc5)c(Br)c4)c3c2)o1`, the inhibition was 3.4% in test [1]; -3.23% in test [2]; -2.26% in test [3]; 3.6% in test [4]; 1.93% in [5]; 0.72% in test [6]. The inhibition in test [7] was 2.81%; in [8], -4.04%; in test [9], -0.22%; in test [10] it was -0.92%.
With `CCS(=O)(=O)c1ccc(OC)c(Nc2ncc(-c3ccccc3Cl)o2)c1`, the inhibition in test [1] was -0.19%; in [2], -0.98%; in [3], 0.67%; in test [4] it was -0.1%; in test [5], -1.53%; in test [6], 2.13%. Moreover, the inhibition in test [7] is 1.67%; in test [8], 3.2%; in [9], -6.4%; in test [10], -0.2%.
Turning to `CS(=O)(=O)CCNCc1cc(-c2cc3c(Nc4ccc(OCc5cccc(F)c5)c(Cl)c4)ncnc3s2)cs1`, the inhibition was 6% in [1]; -3.5% in test [2]; -2.78% in [3]; 4.7% in test [4]; 5.78% in [5]; 0.67% in test [6]. Further, the inhibition in test [7] was 7.33%; in test [8], -1.24%; in [9], 3.94%; in test [10] it was 1.57%.
As for `Cc1ccc(C(=O)NC2CCC2)cc1-c1ccc(C(=O)NCC2CC2)cc1`, the inhibition in test [1] was 1.52%; in test [2] it was -1.15%; in test [3], -3.91%; in test [4], 1.03%; in test [5] it was 2.46%; in test [6] it was 0.19%. For the same molecule, the inhibition in [7] is 3.4%; in test [8] it was -3.28%; in test [9], 0.35%; in test [10], 0.24%.
For the molecule `COc1cc(Nc2ncc3c(C)nc(-c4cccc(C(F)(F)F)c4)n3n2)cc(OC)c1OC`, the inhibition is 1.38% in test [1]; -1.06% in test [2]; 1.6% in [3]; 1.32% in test [4]; 0.9% in test [5]; 1.18% in test [6]. Moreover, the inhibition was -1.04% in test [7], 7.16% in test [8], 1.45% in test [9] and 2.98% in [10].
In the case of `COc1cc(Nc2ncc(-c3ccccc3)o2)cc(OC)c1OC`, the inhibition in [1] is -1.06%; in test [2] it was 2.19%; in test [3], 1%; in [4] it was 0.99%; in test [5], 2.57%; in [6], 2.6%. Also, the inhibition amounted to 11.4% in [7], 11.5% in test [8], 7.23% in test [9] and 1.38% in test [10].
Turning to `Nc1nccc(-c2c(-c3ccc(F)cc3)ncn2C2CCC(O)CC2)n1` (stereo not given), the inhibition was -0.94% in test [1]; 1.95% in test [2]; 4.67% in test [3]; 16.6% in test [4]; 3.18% in test [5]; 3.72% in test [6]. Also, the inhibition in test [7] is 7.23%; in [8], -6.38%; in test [9], -0.81%; in test [10], 0.34%.
Take `CCc1cccc(CC)c1/C=C/c1cncc(C(=O)NC)c1`: the inhibition was 1.19% in [1]; -1.77% in [2]; -2.98% in test [3]; 1.54% in test [4]; 1.36% in [5]; 4.84% in test [6]. The inhibition is 3.62% in test [7], -2.02% in test [8], -0.43% in [9] and 0.93% in test [10].
In the case of `CN1CCN(CCCNc2nc3ccc(Oc4ccc(NC(=O)Nc5cc(C(F)(F)F)ccc5F)cc4)cc3[nH]2)CC1`, the inhibition in [1] is 1.58%; in test [2], -1.48%; in [3], -3.44%; in test [4] it was 2.13%; in [5], 0.9%; in test [6], 1.3%. The inhibition in test [7] was 7.49%; in test [8], 1.45%; in [9], -2.72%; in [10], -1.28%.
Turning to `CN(c1ccc(NC(=O)Nc2c(Cl)cccc2Cl)cc1)c1ccnc(Nc2cccc(CS(C)(=O)=O)c2)n1`, the inhibition is -0.86% in test [1]; -0.25% in test [2]; 2.16% in [3]; 0.53% in test [4]; -1.22% in [5]; 0.12% in test [6]. Moreover, the inhibition in [7] is -1.62%; in [8] it was 3.66%; in [9], 3.73%; in test [10], -0.6%.
Regarding `O=C(Nc1n[nH]c2nc(-c3ccco3)ccc12)C1CC1`, the inhibition is 0.97% in test [1]; -1.07% in [2]; -1.33% in test [3]; -1.36% in test [4]; 0.99% in test [5]; -0.99% in [6]. Further, the inhibition was 1.03% in test [7], 3.38% in [8], 1.68% in [9] and -0.31% in test [10].

For the origin of these results see ChEMBL document CHEMBL1961873, “Compounds: GSK PKIS; Assays: Nanosyn kinase panel” (2012).
